# Screening data as filed in PubChem BioAssay.
# Most compounds without a hit are left out; they make up all but 28% or so of the library.
# CYP2C19 activ: increases human CYP2C19 enzyme activity; P33261; activation factor at 5 µM; 96,000 tested, under 10 active; AID 1025; recombinant CYP2C19, luciferin-H EGE luminescence; stronger effect = higher value; 0 = fully inhibited enzyme, 1 = untreated enzyme;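 active means activation factor of at least 2 at 5 µM in the primary screen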;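 further: 0 = wells with 2.5 mM tranylcypromine and 1 = vehicle-only wells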
# CYP2C9 inhib: blocks human cytochrome P450 2C9 | P11712 | CYP2C9 Supersomes, luciferin-H conversion, luminescence | inhibition, % at 5 µM | 96,000 tested, 20% active | AID 777;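 active means blocking of liver enzyme CYP2C9 beyond about 50% at 5 µM, limit read from the data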
# Target sequence (P11712 whole entry, looked up): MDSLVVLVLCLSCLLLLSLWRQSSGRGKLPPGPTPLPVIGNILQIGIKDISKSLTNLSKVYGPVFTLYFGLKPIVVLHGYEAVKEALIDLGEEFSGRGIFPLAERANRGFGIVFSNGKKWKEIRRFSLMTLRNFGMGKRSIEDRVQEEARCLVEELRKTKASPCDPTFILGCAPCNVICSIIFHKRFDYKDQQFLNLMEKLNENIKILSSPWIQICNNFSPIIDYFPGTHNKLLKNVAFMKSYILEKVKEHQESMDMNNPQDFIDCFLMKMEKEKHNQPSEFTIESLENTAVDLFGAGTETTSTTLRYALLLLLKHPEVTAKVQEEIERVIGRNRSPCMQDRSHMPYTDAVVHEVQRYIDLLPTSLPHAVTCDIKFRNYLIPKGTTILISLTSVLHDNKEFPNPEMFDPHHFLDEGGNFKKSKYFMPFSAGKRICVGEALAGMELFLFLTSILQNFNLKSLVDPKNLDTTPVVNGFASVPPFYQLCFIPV
# CYP2C9 activ: activators of human CYP2C9. P11712. recombinant CYP2C9, luciferin-H conversion, luminescence; stronger effect = higher value; factor 1 = untreated enzyme, 0 = blocked. activation factor at 5 µM. 96,000 tested, 1.4% active. AID 1024;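 active means activation factor of 2 or more for CYP2C9 at a 5 µM dose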;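 further: 0 = sulfaphenazole-blocked wells and 1 = vehicle-only wells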
# Mac1 fbg enh: increases human CD11b/CD18 adhesion to fibrinogen; P05107+P11215; K562 CD11b/CD18 adhesion to fibrinogen, ATPlite luminescence; activation, % at 10 µM; 93,000 tested, 0.07% active;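 active means 10 µM primary screen giving 50% or more activity, confirmed by 40% or more on retest at that dose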
# CYP2C19 inh: human CYP2C19 inhibition; inhibition, % at 5 µM; P33261; 96,000 tested, 21% active; CYP2C19 Supersomes, luciferin-H EGE luminescence, 30 min;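 active means CYP2C19 inhibition above a set limit at 5 µM in the primary screen, cut at about 50% in these data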;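 further: plate controls were negative control wells for no effect and 2.5 mM tranylcypromine positive control for full effect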
# Mac1 fbg inh: blocks human CD11b/CD18 adhesion to fibrinogen | P05107+P11215 | K562 CD11b/CD18 adhesion to fibrinogen, ATPlite luminescence; Mn2+ added to activate the integrin | inhibition, % at 10 µM | 93,000 tested, 0.54% active | AID 1497;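 active means primary inhibition of 50% or more at 10 µM, then 40% or more on retest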
# Active calls of the source: *; x = no result shown.
SMILES,CYP2C19 activ,CYP2C9 inhib,CYP2C9 activ,Mac1 fbg enh,CYP2C19 inh,Mac1 fbg inh
CCOC(=O)Cc1csc(Nc2ccc(Cl)cc2)n1,x,x,x,-7,x,-1
Cc1cc2nc(C)n(CCCNC(=O)Nc3ccc(F)cc3)c2cc1C,0.7,60*,0.4,-2,30,-1
O=C(Nc1cccc(NC(=O)c2ccc(-c3ccc(Br)cc3)o2)c1)c1ccccc1,1.2,-8,1.1,-4,-18,0
O=S(=O)(NCCCc1ccccc1)c1ccccc1,0,70*,0.3,-2,98*,-16
Cc1ccc2[nH]c(=O)c(CN(CCCO)S(=O)(=O)c3cccc4nsnc34)cc2c1,0.5,88*,0.1,-5,46,5
COc1ccc(S(=O)(=O)N(C)CC(=O)Nc2ccccc2OC)cc1C,0.1,-29,1.3,1,93*,-6
C=CCn1c(CNC(=O)c2cccs2)nnc1SCC(=O)Nc1ccc(C(=O)O)cc1,1,-3,1,-3,-5,5
c1cncc(-c2nc(NCC3COc4ccccc4O3)c3ccccc3n2)c1 (stereo not drawn),0.5,88*,0.1,-3,49,-22
COc1ccc(S(=O)(=O)N2CCC(C(=O)N3CCCCC3)CC2)cc1OC,1,47,0.5,x,3,x
COc1ccc2c(c1)CCc1c(C(=O)Nc3ccc(OC)c(OC)c3)noc1-2,0.8,-7,1.1,3,22,-3
CC(=O)C1=C(C)Nc2ncnn2C1c1cccc(OCc2ccccc2)c1 (stereo not drawn),0.9,-13,1.1,0,11,-1
CCCS(=O)(=O)Nc1cc(C(F)(F)F)ccc1OCCOC,0.5,15,0.8,0,50*,-28
COc1cccc2c1OC[C@@H](CO)[C@H]2N(C)C(=O)Nc1ccccc1,0.8,-9,1.1,x,24,x
CCCC1=[N+](CC)CCn2c(C)ccc21,1.1,-16,1.2,2,-9,4
COc1ccc(C(=O)N/N=c2\oc3ccccc3cc2C(=O)NCc2ccccc2)cc1,x,x,x,-2,x,-9
CC1=C(C(=O)N(C)CCC#N)C2(CCCCC2)OC1=O,1.2,-18,1.2,-1,-19,2
Cc1ccc(NC(=O)CN2CCCN(S(=O)(=O)c3ccc(Br)s3)CC2)cc1,0.1,31,0.7,1,91*,3
Cc1c(Cl)c([N+](=O)[O-])nn1CC(=O)Nc1c(C)n(C)n(-c2ccccc2)c1=O,0.7,10,0.9,x,30,x
NS(=O)(=O)c1ccc(N2N=C(c3ccccc3)CC2c2ccc(F)cc2)cc1 (stereo not drawn),0.7,90*,0.1,-5,31,71
Cc1ccc2nc3c(nc2c1)-c1ccccc1C3=O,1.1,4,1,4,-7,-4
COc1cccc(-n2c(C)c(C(C)=O)c(C(C)=O)c2C)c1,0.2,78*,0.2,-4,77*,-6
CN(CC(=O)Nc1ccc(Cl)cc1)S(=O)(=O)c1cccc2cccnc12,0.5,68*,0.3,-3,48,6
Cc1occc1C(=O)Nc1cccc(C(=O)O)c1,0.3,41,0.6,-1,71*,-2
COc1cccc(-c2csc(NC(C)=O)n2)c1,0.7,24,0.8,-2,27,-56
Cc1cc(C(=O)OCC(=O)c2ccc3c(c2)NC(=O)CO3)c2ccccc2n1,0.8,-62,1.6,37,22,12
SMILES,CYP2C19 activ,CYP2C9 inhib,CYP2C9 activ,Mac1 fbg enh,CYP2C19 inh,Mac1 fbg inh
O=C(O)CCNc1ccc2c(c1)OCCO2,1,0,1,4,2,-17
O=C(O)Cn1cc(C(=O)c2cccs2)c2ccccc21,1,16,0.8,2,1,-2
O=C(c1cccc2c1-c1ccccc1/C2=N/O)N1CCCCC1,0.5,50,0.5,-2,51*,-6
COC(=O)c1sc(N)c(C(=O)OC)c1CSc1nnnn1C,0.1,55*,0.5,1,92*,-4
Fc1ccccc1N1CCN(C(c2ccccn2)c2nnnn2C2CCCCC2)CC1 (stereo not drawn),0.2,77*,0.2,0,80*,-1
CC(C)(C)C(=O)C(Cc1ccccc1)n1cncn1 (stereo not drawn),0.7,56*,0.4,-3,31,-2
